We go through 48 compounds from PubChem BioAssay AID2685 (National Center for Advancing Translational Sciences (NCATS), 2010).

Among all 320,000 compounds or so, about 2,100 (0.66%) were called active. Roughly 53% stayed inconclusive and do not appear here. The call rests on the fitted dose curve; in most records, active means well fitted inhibition curve with a large enough effect in the signal ratio, with a control signal flat (not every such curve was filed as active); inconclusive means small, poorly fitted or top-dose-only effect, or effect the other way, or a change in a side signal; inactive means flat fitted curve, though single readings scatter; the % refers to the signal ratio. Many of the other results were omitted from the sample, so actives are more common in it than they were.
Potency means the concentration at half of the fitted maximal effect.

This experiment in a line: qHTS Assay for Lipid Storage Modulators in Drosophila S3 Cells.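 On cell number change: cells counted by Cell Tracker Red CMTPX staining in the red channel.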 On lipid storage change, negative = inhibition: on the % scale 0 is the no-effect control and ±100 the full control effect. As to conditions: BODIPY lipid droplet fluorescence, 18-24 h, cells fed with added oleic acid; cell number change: measured here: cell count max response; series mostly up to 46.1 µM; lipid storage change, negative = inhibition: at the top concentration. The essentials: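 Drosophila S3 cells loaded with oleic acid (400 uM, as added) and compounds at several concentrations; lipid droplets imaged by 488-nm laser-scanning cytometry, 500–530 nm intensity and object ratio to cell channel. Percent activity normalized to 20 uM Triacsin C.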
For orientation: Quantitative high-throughput screening tests each substance at several concentrations.
On to `Cc1cc(C)n2nc(C(=O)OCC(=O)NNC(=O)c3ccc(Cl)cc3)nc2n1`, for which the “lipid storage change, negative = inhibition” value was -21.1% (inactive) and the cell number change was -14.4%. For `COc1ccc(N2C(=O)CC(N(CCc3ccc(OC)c(OC)c3)C(=S)Nc3ccccc3)C2=O)cc1` (centres undefined) the same measures were -6.57% (inactive) and -11.8%. In the same order, the values of `CCN(c1ccccc1)S(=O)(=O)c1ccc(OC)c(NC(=O)CN2C(=O)NC(C)(C)C2=O)c1` are 9.62% (inactive) and -3.73%.

Consider `Cc1ccc(C(=O)N/C(=C\c2cccs2)C(=O)NCc2cccnc2)cc1`, for which the “lipid storage change, negative = inhibition” value is 15.8% (inactive) and the cell number change was 10.4%. For `CCN(c1ccccc1)S(=O)(=O)c1cc(C(=O)O)ccc1C` the same measures were 14.4% (inactive) and -3.04%.

For `CCn1cc(CNC(=O)/C=C/c2ccc([N+](=O)[O-])cc2)cn1`, the “lipid storage change, negative = inhibition” value was -8.69% (inactive) and the cell number change was found to be -8.84%. For `CCn1ncc(-c2csc(N)n2)c1C` the same measures were 9.04% (inactive) and 9.82%. For the compound `O=C(O)C1CCN(C(=O)c2ccccc2Cl)CC1`, the Potency was 18.4 µM (active) and the cell number change was 6.2%. Turning to `COc1ccc(-c2nnn(CC(=O)N3CCN(c4ccc(F)cc4)CC3)n2)cc1`, the “lipid storage change, negative = inhibition” value is -12.3% (inactive) and the cell number change worked out at 0.734%. Turning to `CC(=O)N(C)c1nc(N)n(-c2ccccc2)n1`, the “lipid storage change, negative = inhibition” value is 1.59% (inactive) and the cell number change is 17.4%. For `CC1CN(S(=O)(=O)c2cccc(-c3cn4cccnc4n3)c2)CC(C)O1` (centres undefined) the same measures were 13.1% (inactive) and -27.2%. Turning to `CCc1cc(=O)oc2c3c(cc(OCC(=O)NCCC(=O)O)c12)OC(C)(C)CC3`, the “lipid storage change, negative = inhibition” value is 1.64% (inactive) and the cell number change was 4.77%.

On to `COc1ccc(N=C2CCS(=O)(=O)c3sccc32)cc1`, for which the “lipid storage change, negative = inhibition” value was 18.8% (inactive). For the compound `COC(=O)c1cc(C(=O)OCC(=O)NCc2cccs2)cc([N+](=O)[O-])c1`, the “lipid storage change, negative = inhibition” value was -3.38% (inactive) and the cell number change was found to be -8.04%. As to `CCNC(=O)CC1SC(=Nc2ccccc2C)N(C)C1=O` (centres undefined), the “lipid storage change, negative = inhibition” value is 1.25% (inactive) and the cell number change stood at 12.4%. With `Cc1ccc(C(=O)Nc2onc(C)c2C#N)cc1`, the call was inactive.

As for `N#CC1(NC(=O)COc2cc(F)ccc2[N+](=O)[O-])CCCCC1`, the Potency was 11.6 µM (active) and the cell number change was -12.3%. Regarding `COc1cc(OC)c(C(=O)Nc2ccc(S(=O)(=O)N3CCCCC3)cc2)cc1OC`, the Potency is 6.51 µM (active) and the cell number change turned out to be 2.89%.

With `Cn1c(SCc2ccccn2)nc2c1c(=O)[nH]c(=O)n2C`, the Potency is 2.59 µM (active) and the cell number change turned out to be 0.681%. In the same order, the values of `CCC(Sc1nc2ccc(C)cc2[nH]1)C(=O)O` (centres undefined) are 14.6 µM (active) and 14.5%. On to `CCC(C)Sc1ccc([C@H]2N[C@@](Cc3ccccc3)(C(=O)OC)[C@H]3C(=O)N(C)C(=O)[C@@H]23)cc1` (some centres undefined), for which the “lipid storage change, negative = inhibition” value was -6.01% (inactive) and the cell number change is 17.3%.

Take `CC(=O)Nc1ccc(NC(=S)NC(=O)C2CCCC2)cc1`: the result was inactive and the cell number change came to 16.2%. Turning to `CC(=O)c1cccc(NC(=O)N2CCN(S(C)(=O)=O)CC2)c1`, the Potency is 11.6 µM (active).

Turning to `O=C(NCCN1C(=O)S/C(=C\c2ccc(F)cc2)C1=O)c1cccc(S(=O)(=O)N2CCOCC2)c1`, the Potency was 13 µM (active).

In the case of `CCOc1ccc(NC(=O)CCC(=O)NNC(=O)c2ccco2)cc1`, the call was inactive. For `O=C(/C=C/Nc1ccc(Br)cn1)c1cccc(OC(F)F)c1`, the “lipid storage change, negative = inhibition” value was 0.169% (inactive) and the cell number change worked out at 16.6%. Turning to `O=C(Cn1cc([N+](=O)[O-])cn1)Nc1nccs1`, the “lipid storage change, negative = inhibition” value was 3.37% (inactive) and the cell number change was 10.2%. As for `CCO[C@H]1OC(C(=O)NCc2nc3ccccc3[nH]2)=C[C@@H](C2CCCCC2)[C@@H]1CCCO`, the “lipid storage change, negative = inhibition” value is -4.55% (inactive) and the cell number change came out at -1.73%.

For the compound `COc1ccc(-c2nc(CS(=O)CC(=O)NC3CCCCCC3)c(C)o2)cc1` (centres undefined), the call was inactive. On to `Cc1nn(CC(=O)Nc2ccc(Cl)c(S(=O)(=O)N(C)C)c2)c(C)c1[N+](=O)[O-]`, for which the Potency is 0.58 µM (active) and the cell number change was -5.49%.

`C/C(Cn1nnc([N+](=O)[O-])n1)=N\NC(=O)c1ccc(C)cc1`: the compound was called inactive and the cell number change turned out to be 24.7%. In the case of `COc1cc(Cl)c(S(=O)(=O)NCCCn2ccnc2)cc1Cl`, the “lipid storage change, negative = inhibition” value was -3.68% (inactive) and the cell number change is 29%. For `Cc1nc2sc(C(=O)OCC(=O)N3c4ccccc4CC3C)c(C)c2c(=O)[nH]1` (centres undefined) the same measures were 3.61% (inactive) and 19.4%. Turning to `Cc1nc2nc(NC(=O)c3ccco3)nn2c(C)c1Cl`, the call was inactive and the cell number change is 16.3%. Regarding `Cc1[nH]n(-c2ccccc2)c(=O)c1C(=O)c1ccc([N+](=O)[O-])cc1`, the “lipid storage change, negative = inhibition” value was 16.3% (inactive) and the cell number change was found to be 5.62%.

With `CCN(C(=O)COC(=O)/C(=C/c1ccccc1)n1nnnc1C)C1CCCCC1`, the Potency is 7.31 µM (active) and the cell number change was -1.15%. Take `O=C(NC1CCCCC1)C1Cc2ccccc2CN1S(=O)(=O)c1ccc(F)cc1` (centres undefined): the “lipid storage change, negative = inhibition” value was -0.186% (inactive) and the cell number change is -3.73%. In the same order, the values of `Cc1ccc(NC(=S)N2CCC(N(C)CC3CCCO3)CC2)cc1` (centres undefined) are 1.85% (inactive) and 14.9%. As to `CCc1ccc(CNC(=O)CCCn2c(=O)c3cccn3c3cccnc32)cc1`, the call was inactive. Consider `O=C(Nc1c2c(nn1-c1ccccc1)CS(=O)(=O)C2)c1ccc2c(c1)OCO2`, for which the “lipid storage change, negative = inhibition” value was 17.4% (inactive) and the cell number change was -19%.

For the compound `O=C(Nc1cccnc1)c1ccc2c(c1)C(=O)N(CC1CCCO1)C2=O` (centres undefined), the “lipid storage change, negative = inhibition” value was -113% (inactive) and the cell number change was 5.85%. `COc1cc(NC(=O)CC2NCCNC2=O)cc(OC)c1` (centres undefined): the compound was classed as inactive and the cell number change is 2.74%.

As for `O=C(/C=C/c1ccco1)c1ccc(NC(=O)C23CC4CC(CC(C4)C2)C3)cc1`, the Potency was 16.4 µM (active) and the cell number change was -23.6%. In the case of `Cc1nnc(SCc2ccon2)n1-c1ccccc1`, the compound was classed as inactive and the cell number change came to -2.33%. Turning to `O=C(Nc1nc2ccc([N+](=O)[O-])cc2s1)C1CCCO1` (centres undefined), the “lipid storage change, negative = inhibition” value is 3.18% (inactive) and the cell number change came to -16.8%. As for `C=Cc1ccc(C(=O)N2CCCC(CCC(=O)N3CCN(c4ccccn4)CC3)C2)cc1` (centres undefined), the compound was classed as inactive and the cell number change was -2.91%. For `CCN1CCc2nc(NC(=O)C(c3ccccc3)c3ccccc3)sc2C1`, the Potency was 20.6 µM (active) and the cell number change was -8.16%. `COc1ccc(OC)c(S(=O)(=O)N2CCN(c3ccccn3)CC2)c1`: the “lipid storage change, negative = inhibition” value is -23.4% (inactive) and the cell number change was -24%.
